Holding throughout (experiment): Cytotoxic Profiling of Annotated Libraries Using Quantitative High-Throughput Screening (AID 1296008); also: nearly all actives have a fitted effect of over 60% in size
Settings in all cases: Five cell lines viability, CellTiter-Glo ATP luminescence, 48-72 h; max response: active compounds read low

For one test, the system named is CRL-7250. In short, it runs like this:
(§1)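 Cytotoxicity was measured as CellTiter-Glo ATP luminescence, read after 10 min at room temperature. Compound treatment of the cells lasted 48 or 72 hr at 37 degrees Celsius in a qHTS format.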

The test system of the next test is HEK293. A digest of the protocol: as §1
For the next test, the system named is HaCat. A digest of the protocol: as §1
The next test deals with KB-3-1. A digest of the protocol:
as §1

The subject of a further test is NIH3T3. In short, it runs like this:
as §1

Results filed as inconclusive are left out. Unmarked numbers belong to inactive results. Active and inactive are the calls of the source. Calls follow the shape of the dose curve; as a rule, active = well fitted inhibition curve with a large enough effect; inconclusive = small, poorly fitted or top-dose-only effect; inactive = flat fitted curve, though single readings scatter.
% is scaled to controls: 0 for no effect and ±100 for the full control effect; potency is read from the fitted curve at half-maximal effect.

`CCC(C)C(=O)OC1CC(C)C=C2C=CC(C)C(CCC(O)CC(O)CC(=O)O)C21` (stereo not given): the Potency in the test with CRL-7250 is 7.09 µM (active). The max response is -0.653% in the test with HEK293, -2.56% in the test with HaCat, 5.43% with KB-3-1 and -8.16% in the test on NIH3T3.

As to `CC(C)S(=O)(=O)NC[C@H](C)c1ccc(NC(=O)c2cc(F)cc(F)c2)cc1`, the compound was classed as inactive with CRL-7250. Also, the max response in the test with HEK293 is -6.11%; with HaCat it was -5.79%; with KB-3-1 it was 3.14%; in the test on NIH3T3 it was 3.47%.

`COCCOc1ccc(N2CCN(CCn3ncc4c3nc(N)n3nc(-c5ccco5)nc43)CC2)cc1`: in the test with CRL-7250, the outcome was inactive. In addition, the max response in the test on HEK293 is -9.01%; in the test with HaCat it was 2.38%; in the test with KB-3-1, -29.2%; with NIH3T3, 0.99%.

Regarding `CC1CCC2(OC1)OC1CC3C4CC=C5CC(O)CC(O[C@@H]6OC[C@@H](O)[C@H](O)[C@H]6O)C5(C)C4CCC3(C)C1(O)C2C` (stereo not given in full), the result in the test with CRL-7250 was inactive. In addition, the max response in the test with HEK293 is 3.32%; in the test with HaCat, 3.49%; with KB-3-1 it was 5.9%; with NIH3T3, -1.3%.

Take `O=C(CN1C(=O)C2(CCCC2)NCC1c1cc(F)cc(F)c1)Nc1ccc2c(c1)CC1(C2)C(=O)Nc2ncccc21` (stereo not given): the compound was called inactive in the test with CRL-7250 and in the test on KB-3-1. The results for the max response with HEK293, with HaCat and with NIH3T3 were -6.98%, 1.71% and -0.622%, respectively.

Turning to `CC1OC(OC2C(O)C(OC3CCC4(C)C(CCC5(C)C4CC=C4C6CC(C)(COC7OC(CO)C(O)C(O)C7O)CC(O)C6(C)CCC45C)C3(C)C)OC(C(=O)O)C2O)C(O)C(O)C1OC1OCC(O)C(O)C1O` (stereo not given), the max response in the test with CRL-7250 is 3.82%; in the test on HEK293, -5.93%; in the test on HaCat, -5.35%; in the test with NIH3T3, -0.449%. In the test with KB-3-1, the outcome was inactive.

Take `Fc1ccc2nc(CCC#Cc3ccccn3)cn2c1`: the max response with CRL-7250 was -4.35%; in the test on HEK293, -6.15%; with HaCat, -2.5%; in the test on KB-3-1 it was -13.9%; with NIH3T3, -0.863%.

Consider `N#Cc1ccc(C(=O)N2CCC3(CC2)N=C(N)c2c(F)ccc(F)c2N3)cn1`, for which the max response was -4.2% in the test on CRL-7250; -18.7% in the test with HEK293; 2.01% in the test with HaCat; -9.49% with KB-3-1; -5.13% with NIH3T3.

For the compound `CCc1c(-c2ccccc2)c(-c2ccccc2)nn1-c1ccccc1-c1cccc(OCC(=O)O)c1`, the max response with CRL-7250 was -8.36%; in the test on HEK293, -14.2%; in the test with HaCat it was -10.2%; in the test with NIH3T3, 0.468%. The result in the test with KB-3-1 was inactive.

Take `Cc1ccc(Cc2c(C)nc3nc(SCC(=O)NCCN4CCNCC4)nn3c2C)cc1`: the call in the test on CRL-7250 and in the test on KB-3-1 was inactive. Moreover, the max response in the test with HEK293 is 2.24%; in the test on HaCat, -12.4%; in the test with NIH3T3, -3.32%.

With `C=C(C(=O)OC)C1C(O)CC2(C)C(O)CCC(=O)C2C1O` (stereo not given), the max response was -16.1% in the test with CRL-7250, -7.45% in the test with HEK293, 2.14% in the test on KB-3-1 and 3.84% in the test with NIH3T3. The outcome with HaCat was inactive.

Take `CC(C)(O)CC(CO)NC(=O)CC(O)CC(=O)Cc1ccccc1` (stereo not given): the max response was 2.18% in the test on CRL-7250; 0.672% in the test on HEK293; 3.84% with HaCat; 2.2% with KB-3-1; 2.22% in the test on NIH3T3.

Consider `Cc1ccc(-c2ccc3c(ccc4sc5c(c43)NC[C@@H](C)NC5=O)n2)cn1`, for which the compound was called inactive in the test with CRL-7250 and with KB-3-1. Besides, the results for the max response in the test on HEK293, in the test with HaCat and in the test on NIH3T3 were -21.3%, -8.25% and -0.392%, respectively.

`CCc1ccc(Cc2ccc3c(c2)[C@]2(OC3)O[C@H](CO)[C@@H](O)[C@H](O)[C@H]2O)cc1`: the result in the test with CRL-7250 was inactive. The max response with HEK293 was -3.78%; with HaCat, 3.62%; in the test on KB-3-1 it was -4.58%; in the test with NIH3T3 it was 1.11%.

In the case of `CC1OC(OCC2OC(OC3CCC4(C)C(CCC5(C)C4CC=C4C6CC(C)(C)CCC6(C(=O)OC6OC(CO)C(O)C(O)C6O)CCC45C)C3(C)CO)C(O)C(O)C2O)C(O)C(O)C1O` (stereo not given), the max response is -3.44% in the test with CRL-7250; -5.12% in the test on HEK293; 2.13% in the test with HaCat; 9.22% in the test on KB-3-1; 0.258% in the test on NIH3T3.

On to `Cc1cc(Nc2ncc3cc(-c4c(Cl)cccc4Cl)c(=O)n(C)c3n2)ccc1F`, for which the Potency with CRL-7250 was 1.84 µM (active); with HEK293, 2.31 µM (active); with HaCat, 5.8 µM (active); in the test on KB-3-1, 2.59 µM (active); with NIH3T3 it was 1.46 µM (active).

Regarding `Cc1cccc(S(=O)(=O)N2CCC[C@@H]2CCN2CCC(C)CC2)c1`, the max response was -2.64% in the test with CRL-7250; -20.7% in the test on HEK293; -28.1% in the test with HaCat; -9.32% with KB-3-1; -11.7% with NIH3T3.

Take `C=CC/C=C\C/C=C\CCCCCCCc1cccc(O)c1C(=O)O`: the outcome with CRL-7250 was inactive. Moreover, the max response in the test with HEK293 is -5.53%; in the test on HaCat, 3.56%; in the test with KB-3-1, 4.36%; in the test with NIH3T3, -1.27%.

On to `CC(=O)N1CCN(Cc2ccc([C@H](C)Nc3nccc(N4C(=O)OC[C@@H]4C(C)C)n3)cc2)CC1`, for which, in the test on CRL-7250, the Potency was 0.92 µM (active). For the same compound, the max response in the test on HEK293 was -108%; in the test with HaCat, -0.103%; in the test with KB-3-1, 2.58%; in the test on NIH3T3, -9.86%.

Values taken from PubChem BioAssay (NCATS).
